From PubChem BioAssay (NCI)
The panel holds about 83,000 compounds, 20% with a hit somewhere; the sample as a whole holds those more often.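 96-well plates, one dose, 48 hours. Percent growth reported; active if below 10.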 Values without a mark were called inactive. Active and inactive are the calls of the source.

Tests used:
Test in all cases: NCI-60 one-dose screen, 48 h (100 = growth as untreated, 0 = no growth, -100 = all killed)
Conditions in all cases: 10 µM unless noted
EKVX NSCLC = tested on: EKVX NSCLC
SN12C renal = tested on: SN12C renal
UO-31 renal = tested on: UO-31 renal
TK-10 renal = tested on: TK-10 renal
ACHN renal = tested on: ACHN renal
CAKI-1 renal = tested on: CAKI-1 renal
A498 renal = tested on: A498 renal
CCRF-CEM leukemia = tested on: CCRF-CEM leukemia
MOLT-4 leukemia = tested on: MOLT-4 leukemia
SR leukemia = tested on: SR leukemia
RPMI-8226 leukemia = tested on: RPMI-8226 leukemia
OVCAR-8 ovarian = tested on: OVCAR-8 ovarian
OVCAR-5 ovarian = tested on: OVCAR-5 ovarian
OVCAR-4 ovarian = tested on: OVCAR-4 ovarian
SK-OV-3 ovarian = tested on: SK-OV-3 ovarian
IGROV1 ovarian = tested on: IGROV1 ovarian
OVCAR-3 ovarian = tested on: OVCAR-3 ovarian
HS 578T breast = tested on: HS 578T breast
NCI/ADR-RES ovarian = tested on: NCI/ADR-RES ovarian

| Structure (SMILES) | growth (EKVX NSCLC) | growth (SN12C renal) | growth (UO-31 renal) | growth (TK-10 renal) | growth (ACHN renal) | growth (CAKI-1 renal) | growth (A498 renal) | growth (CCRF-CEM leukemia) | growth (MOLT-4 leukemia) | growth (SR leukemia) | growth (RPMI-8226 leukemia) | growth (OVCAR-8 ovarian) | growth (OVCAR-5 ovarian) | growth (OVCAR-4 ovarian) | growth (SK-OV-3 ovarian) | growth (IGROV1 ovarian) | growth (OVCAR-3 ovarian) | growth (HS 578T breast) | growth (NCI/ADR-RES ovarian) |
| --- | --- | --- | --- | --- | --- | --- | --- | --- | --- | --- | --- | --- | --- | --- | --- | --- | --- | --- | --- |
| COc1ccc(C(=O)c2cc3c(N)c(C(=O)Nc4cccc(Cl)c4)sc3nc2C)cc1 | 39.4% | 42.7% | 42.7% | 49.9% | 49.3% | 44.1% | -0.876% (active) | 8.14% (active) | 20.2% | -18.2% (active) | 9.77% (active) | 27.1% | 49.3% | 49.5% | 44% | 47.9% | 0.514% (active) | 18.5% | 8.84% (active) |
| CC(=O)[C@@H]1CC[C@]2(C(N)=O)CC[C@]3(C)[C@H](CC[C@@H]4[C@@]5(C)CCC(=O)C(C)(C)[C@@H]5CC[C@]43C)[C@@H]12 | 90.1% | 102% | 98.7% | 107% | 97.1% | 89.6% | – | 99% | 92.5% | 94.4% | 80.4% | 109% | 101% | 89.1% | 90.6% | 107% | 103% | 120% | 98.7% |
| CC(=O)c1c(-c2ccc(OC(F)(F)F)cc2)nc2ccccn12 | 96% | 103% | 81.6% | 6.58% (active) | 95.7% | 92.4% | – | 109% | 118% | 116% | 101% | – | 83.1% | 100% | 97.6% | 88.8% | 101% | 102% | 95.9% |
| Clc1cc(Cl)cc(N2N=C(c3cccc(Nc4ccncc4)c3)CC2c2ccccc2)c1 (stereo unspecified) | 87.6% | 71.4% | 62% | 89.9% | – | – | 103% | 28.3% | 2.51% (active) | 5.16% (active) | 28.5% | 2.42% (active) | 80.4% | 55.7% | 84.7% | 39.5% | 67.4% | 80.2% | 72.1% |
| COc1cc2ncnc(Nc3ccc(C(=O)/C=C/c4ccc(C(F)(F)F)cc4F)cc3)c2cc1OC | 90% | 101% | 75.4% | 110% | 92.3% | – | 97.4% | 83.8% | 68.3% | 63.4% | 12.8% | 101% | 103% | 105% | 123% | 94.2% | 101% | 66.8% | 102% |
| COc1ccc(C(O)c2cc3c(N)c(C(=O)Nc4ccc(Cl)cc4)sc3nc2C)cc1 (stereo unspecified) | 37% | 34.6% | 37% | 42.4% | 35.6% | 25.2% | -5.66% (active) | 8.15% (active) | 15.5% | -9.53% (active) | 5.22% (active) | 30.6% | 46.8% | 38.4% | 32.1% | 33% | -35.7% (active) | 7.82% (active) | 16% |
| CCCCCCCCCCCCCCCCCCOc1ccccc1N | 85.3% | 27.8% | -37% (active) | 103% | 97.8% | 67.8% | 61.8% | 11% | 22.9% | 75.4% | 12.1% | 70.9% | 101% | 55% | 74.7% | 75.1% | – | 84.2% | 86.9% |
| COc1ccc(-c2nc(SC(C)C)nc(NNC(N)=O)c2C#N)cc1 | 99.2% | 83.9% | 68.2% | 97.1% | 90.1% | 72.2% | 90.2% | 88.3% | 78.6% | 25.8% | 93.9% | 96.9% | 85.6% | 94.6% | 83.8% | 72.4% | 81% | 78.9% | 70.7% |
| CN1CCN(CC#CCNC(=O)[C@]23CCC(C)(C)C[C@H]2C2=CC[C@@H]4[C@@]5(C)Cc6c([nH]c7ccccc67)C(C)(C)[C@@H]5CC[C@@]4(C)[C@]2(C)CC3)CC1 | 83.3% | 77.8% | 64.2% | 91.8% | 95.3% | 87.2% | – | 48.8% | 31.2% | -2.18% (active) | 53.2% | 77% | 98.9% | 77.8% | 87.1% | 81.3% | 72.2% | 77.9% | 76.9% |
| CC(=O)c1cccc(NS(=O)(=O)c2cccc(C(=O)Nc3ccc(Br)cc3)c2)c1 | 27.1% [25 µM] | 58% [25 µM] | 41% [25 µM] | 80.7% [25 µM] | 61.5% [25 µM] | 39.6% [25 µM] | – | 47.7% [25 µM] | 38.7% [25 µM] | 60.6% [25 µM] | 30.4% [25 µM] | 57.1% [25 µM] | 77.9% [25 µM] | 47.6% [25 µM] | 58.1% [25 µM] | 62.4% [25 µM] | 66.1% [25 µM] | 80.6% [25 µM] | 34.7% [25 µM] |
| CC1(C)[C@H](O)CC[C@]2(C)[C@@H]1CC[C@@]13C[C@@H](CC[C@H]12)[C@@](O)(CO)C3 | 104% | 103% | 93.6% | 108% | 106% | – | 96.9% | 106% | 108% | 103% | 108% | 110% | 106% | 117% | 109% | 113% | 112% | 97.9% | 106% |
| CC[C@H](C)[C@@H]1NC(=O)[C@H](Cc2ccc(O)cc2)N(C)C(=O)[C@H](Cc2ccccc2)NC(=O)CN(C)C(=O)[C@@H]2CCCN2C(=O)[C@@H](Cc2ccccc2)N(C)C(=O)[C@H](CC(C)C)NC1=O | -3.63% (active) | -13.7% (active) | 44.4% | 6.34% (active) | 4.52% (active) | 11.4% | -3.73% (active) | -7.96% (active) | 2.71% (active) | 4.5% (active) | -33.3% (active) | 5.34% (active) | – | -4.8% (active) | 4.76% (active) | -8.42% (active) | -10.7% (active) | -12% (active) | 70.7% |
| COc1cc(C2CC(c3cccc(Nc4ccncc4)c3)=NN2c2ccccc2)cc(OC)c1OC (stereo unspecified) | 71.2% | 62.5% | 53.3% | 82.8% | 65.6% | 43.6% | 74.9% | 6.7% (active) | 1.73% (active) | 2.93% (active) | 7.32% (active) | 66.6% | – | 41.2% | 74% | 55% | 56.2% | 64.2% | 66.3% |
| CCOC(=O)Oc1c(OC)cc(C(=O)O[C@@H]2C[C@@H]3CN4CCc5c([nH]c6cc(OC)ccc56)[C@H]4C[C@@H]3[C@H](C(=O)OC)[C@H]2OC)cc1OC | – | 60% | 80.2% | 99.7% | 66.5% | 65.5% | – | -10.8% (active) | 7.97% (active) | -2.39% (active) | -5.39% (active) | 75.9% | 90.5% | 94.7% | 91.9% | 82.3% | 38.5% | 72.1% | 56.5% |
| CCc1c(Nc2ccc(C)cc2)[nH]c(N)nc1=S | 84.9% | 98.4% | 91.5% | 111% | 98% | 89.8% | – | 107% | 110% | 94.4% | 115% | 101% | 98.9% | 107% | 111% | 104% | 119% | 94.8% | 105% |
| Nc1nnc(C(=O)c2cnc3n(c2=O)CCCCC3)s1 | 98.8% | 95.1% | 86.3% | 102% | 101% | 92.3% | – | 128% | 97.1% | 107% | – | 105% | 104% | 111% | 101% | 110% | 102% | 99.7% | 94.7% |
| COc1cccc(CCC(=O)c2cc3c(N)c(C(=O)Nc4cccc(Cl)c4C)sc3nc2C)c1 | 36.2% | 36% | 30.7% | 52.9% | 32.2% | 20.5% | -6.77% (active) | 8.7% (active) | 16% | 9.08% (active) | 7.83% (active) | 24.1% | 28.3% | 36.9% | 32.4% | 24.4% | -8.82% (active) | 2.96% (active) | 10.7% |
